# This is a sample that favours compounds with a hit; in the whole collection about 3.5% have one here.
# TEAD-YAP inh = TEAD-YAP interaction inhibition; hit rate 1.4% among 640,000; inhibition, % at 9.12 µM; HEK-TIYL cells, TEAD-Gal4/YAP UAS-luciferase luminescence; in the data active = inhibition above about 32%
# MITF primary = blocks human microphthalmia-associated transcription factor. hit rate 0.91% among 650,000. AlphaScreen MITF homodimerization, bead proximity signal. inhibition, % at 2.6 µM; in the data active = inhibition above about 50%
# GPR151 ag = human GPR151 activation; Q8TDV0; PathHunter beta-arrestin GPR151 cells, luminescence; activation, % at 11.2 µM; hit rate 1% among 650,000; AID 1508602; in the data active = activation above about 4.9%
# FBW7 act = human FBW7 E3 ligase activation, primary screen. AlphaScreen FBW7–phospho-cyclin E peptide binding, activator screen. normalized activity (activation), % at 26.1 µM. hit rate 0.13% among 650,000. AID 1259310; in the data active = normalized activity above about 1.9%;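 also: purified mutant Fbw7 with reduced substrate affinity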
# Target sequence (Q969H0 whole entry, looked up): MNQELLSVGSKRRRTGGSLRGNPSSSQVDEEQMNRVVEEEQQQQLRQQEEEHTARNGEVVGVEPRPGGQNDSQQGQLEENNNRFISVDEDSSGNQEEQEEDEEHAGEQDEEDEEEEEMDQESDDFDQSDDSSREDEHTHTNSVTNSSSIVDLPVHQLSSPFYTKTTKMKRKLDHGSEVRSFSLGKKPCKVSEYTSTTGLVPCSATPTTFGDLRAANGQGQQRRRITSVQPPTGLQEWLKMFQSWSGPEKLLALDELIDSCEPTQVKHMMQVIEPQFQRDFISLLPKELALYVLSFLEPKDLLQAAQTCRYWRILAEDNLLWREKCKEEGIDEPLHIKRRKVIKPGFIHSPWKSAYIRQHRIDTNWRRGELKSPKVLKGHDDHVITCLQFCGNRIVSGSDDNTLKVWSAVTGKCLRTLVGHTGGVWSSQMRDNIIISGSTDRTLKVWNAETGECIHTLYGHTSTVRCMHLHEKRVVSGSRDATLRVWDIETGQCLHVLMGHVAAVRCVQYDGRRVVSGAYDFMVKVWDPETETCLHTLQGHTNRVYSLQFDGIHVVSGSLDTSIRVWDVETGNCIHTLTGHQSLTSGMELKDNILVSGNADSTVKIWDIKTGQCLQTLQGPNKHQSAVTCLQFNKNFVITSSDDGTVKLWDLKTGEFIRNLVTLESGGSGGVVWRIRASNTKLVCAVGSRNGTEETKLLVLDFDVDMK
# GPR151 conf act = human GPR151 activation, confirmation screen; shares compounds with GPR151 ag; GPR151 PathHunter beta-arrestin cells, luminescence, 90 min; % of EA-reagent control over plate median; activation, % at 11.2 µM; 6,700 tested, under 10 active;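 active = mean percent activation across replicates above the confirmation screen cutoff of 4.91%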
# GPR119 ag = counter-screen for GPR151 activators: effect on human GPR119. shares compounds with GPR151 ag. hit rate 0.3% among 6,700. AID 1508611. GPR119 PathHunter beta-arrestin cells, luminescence, 90 min; 0 = compound-well median, 100 = enzyme-acceptor control. activation, % at 11.2 µM;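 active = mean percent activation in the counterscreen above 29.09%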;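 also: counterscreen on off-target GPR119 to flag nonselective hits from the GPR151 activator screen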
# Numbers stand for hits; i = inactive; nt = no result given; ! = a repeat was not active.
SMILES,TEAD-YAP inh,MITF primary,GPR151 ag,FBW7 act,GPR151 conf act,GPR119 ag
CCCOc1ccc(-c2nnc(SCC(N)=O)n2-c2ccccc2)cc1,i,i,5.3,i,i,i
CCN(CC(=O)Nc1ccc(Br)cc1)c1ccc([N+](=O)[O-])cc1C#N,i,i,i,i,nt,nt
Nc1ncc(Br)cc1S(=O)(=O)N(CCc1ccccc1)Cc1ccccc1,i,i,9.3,i,i,i
COC(=O)c1ccccc1OCCOc1ccccc1C(=O)OC,i,i,5.6,i,i,i
CCOC(=O)c1oc2ccccc2c1NC(=O)c1ccc(Cl)s1,i,i,6.5,i,i,i
O=C(COC(=O)c1ccc(OC(F)F)cc1)Nc1cccnc1Cl,i,i,12,i,i,i
CC(C)C(=O)Nc1ccc(NC(=O)c2ccccc2Cl)nc1,i,i,6.9,i,i,i
O=C(Nc1ccc2c(c1)OCO2)Nc1ccc(Br)cn1,i,i,6.5,i,i,i
Cc1nnc(NC(=O)c2ccc(C(=O)c3ccccc3)cc2)s1,i,i,i,i,nt,nt
Cc1ccc(N(C(C)C(=O)NCc2ccccn2)S(C)(=O)=O)cc1C (stereo not drawn),i,i,5.4,i,i,i
CCC1C(=O)NCCN1C(=O)CC1(c2ccccc2F)CC(=O)N(C2CCCCC2)C1=O (stereo not drawn),i,i,i,i,nt,nt
Cc1cc(Nc2cccc(Cl)c2C)c2ccccc2n1,i,i,i,i,nt,nt
Fc1ccc(CNc2ccc3nnc(-c4ccc(F)cc4)n3n2)cc1,i,i,i,i,nt,nt
CN(Cc1ccccc1)S(=O)(=O)c1ccc2[nH]c(=O)c(=O)[nH]c2c1,i,i,5.2,i,i,i
COc1ccc(Cl)cc1NC(=O)N(C)Cc1c(C)nn(C)c1C,i,i,9.6,i,i,i
CN(C)CCCNc1ccc(S(N)(=O)=O)cc1[N+](=O)[O-],i,i,5.7,i,i,i
CCOC(=O)C1=C(N)N(c2cccc([N+](=O)[O-])c2)C2=C(C(=O)CC(C)(C)C2)C1c1cc(Br)cs1 (stereo not drawn),i,i,i,i,nt,nt
O=C(Nc1ccc(Cc2ccncc2)cc1)c1ccc([N+](=O)[O-])cc1,i,i,i,i,nt,nt
COc1ccc(C2C3=C(Nc4ncnn42)c2ccccc2OC3c2cccs2)cc1 (stereo not drawn),i,i,i,i,nt,nt
COc1ccc2[nH]cc(NC(=O)NCCN3CCOCC3)c(=O)c2n1,i,i,i,i,nt,nt
O=Cc1cc(Cl)ccc1OCCOc1ccccc1,i,i,i,i,nt,nt
Cc1c(C(=O)C(=O)N2CCC(C)CC2)c2ccccc2n1C,i,i,i,i,nt,nt
CC1=C(C(=O)Nc2ccccc2)C(c2cccs2)C(C#N)=C(SCC(=O)c2ccc(F)cc2)N1 (stereo not drawn),i,i,i,i,nt,nt
N#Cc1cc(C(=O)c2cc(F)ccc2O)cn(C2CC2)c1=O,i,i,5.9,i,i,i
O=C(NCCO)C(O)(c1ccc(F)cc1)c1ccc(F)cc1,i,i,i,i,nt,nt
SMILES,TEAD-YAP inh,MITF primary,GPR151 ag,FBW7 act,GPR151 conf act,GPR119 ag
Nc1nc(CSc2nnnn2Cc2ccccc2)nc(N2CCOCC2)n1,i,i,7.6,i,i,i
COc1cc(NC(=O)C2Cc3ccccc3O2)ccc1-c1cn[nH]c1 (stereo not drawn),i,i,i,i,nt,nt
O=S(=O)(Nc1cccc2cn[nH]c12)c1ccc(F)cc1,i,i,i,i,nt,nt
COCCCNc1nc(-c2ccccc2F)nc2ccccc12,i,i,6.3,i,i,i
O=C1CN(c2ccc(S(=O)(=O)N3CCC(Cc4ccccc4)CC3)cn2)CCN1,i,i,7.3,i,i,i
COc1ccc(C(=O)NC(=S)NCc2ccccc2)cc1,i,i,11,i,i,i
CC(C)(C)C(=O)Nc1ccnn1C1CCN(C2CSCCSC2)CC1,i,i,i,i,nt,nt
O=[N+]([O-])c1ccc(OC/C=C2/Oc3ccc([N+](=O)[O-])cc3C2N2CCOCC2)cc1 (stereo not drawn),i,i,i,i,nt,nt
COc1ccc(NC(=O)c2nnn(Cc3ccccc3)c2N)cc1,i,i,8.1,i,i,i
CC(C)(O)C#Cc1ccc(C(=O)NC(Cc2c[nH]c3ccccc23)C(=O)O)cc1 (stereo not drawn),i,i,12.4,i,i,i
O=C(Nc1nnc(S(=O)(=O)N2CCCCC2)s1)C12CC3CC(CC(C3)C1)C2,i,i,5.5,i,i,i
O=C(Nc1cccc(C(=O)N2CCN(c3ccc(F)cc3)CC2)c1)c1ccccc1,i,i,5.6,i,i,i
COc1ccc(CCNC(=O)C2CC(=O)N(c3ccc(Br)cc3)C2)cc1 (stereo not drawn),i,i,i,i,nt,nt
O=C(N/C(=C/c1ccc(F)cc1)C(=O)N1CCCCC1)c1ccco1,i,i,6.6,i,i,i
Cc1nc2c(c(=O)[nH]1)CCN(Cc1ccc3ncccc3c1)C2,i,i,6.5,i,i,i
CCC(C)c1ccccc1OCCCNCCN (stereo not drawn),i,i,i,i,nt,nt
COc1ccccc1C(=O)Nc1cccc(N(C)C)c1,i,i,15.8,i,i,i
CCCCOc1ccc(/C=C/C(=O)N2CCCCC2)cc1,i,i,5.6,i,i,i
CC(C)(C)c1ccc(OCC(=O)Nc2ccc(OCC(=O)O)cc2)cc1,i,i,5.2,i,i,i
CC(C(=O)NCc1ccccc1Br)n1ncn2cccc2c1=O (stereo not drawn),i,i,i,i,nt,nt
COc1ccccc1CN1CCc2c(nc(N3CCCC(C)C3)[nH]c2=O)C1 (stereo not drawn),i,i,i,i,nt,nt
CN1CCN(c2ccc(-c3nc(NCc4cccc(C(F)(F)F)c4)c4ncn(C5CCCCC5)c4n3)cc2)CC1,i,i,i,i,nt,nt
COc1ccccc1C(=O)NNC(=O)c1cnccn1,i,i,i,i,nt,nt
O=C(O)CCn1c(=O)oc2cc(S(=O)(=O)O)ccc21,i,i,7.5,i,i,i
Cc1ccc(C)n1-c1ccc(C(=O)O)c(C(=O)O)c1,i,i,i,i,nt,nt
CC1(C)NC(=O)N(CCOc2ccc(OCc3ccccc3)cc2)C1=O,i,i,7.2,i,i,i
Cc1cnc(C(=O)OCC(=O)Nc2ncc(C(F)(F)F)cc2Cl)cn1,i,i,i,i,nt,nt
COc1cccc(Nc2cc(N3CCCC3)c3noc4c3c2C(=O)c2ccccc2-4)c1,i,i,i,i,nt,nt
CCOCCCNC(=O)c1cnn2c(C)c(Cc3ccccc3Br)c(C)nc12,i,i,6.0,i,i,i
